Laboratory results from PubChem BioAssay AID504832 (National Center for Advancing Translational Sciences (NCATS), 2011).
Among all 310,000 compounds or so, about 18,000 (5.8%) were called active. Another 22% or so got no clear call; they are omitted. What follows is part of a selection rich in actives, with near analogues and random picks from the rest. A call without a number means that no potency is given here. A number with no mark means an inactive call. The call rests on the fitted dose curve; in most records, active means well fitted inhibition curve with a large enough effect; inconclusive means small, poorly fitted or top-dose-only effect, or another doubt; inactive means no such curve, though single readings can be large or run the other way.
Potency means the concentration at half of the fitted maximal effect.

Assay: Primary qHTS for delayed death inhibitors of the malarial parasite plastid, 48 hour incubation
Conditions: P. falciparum luciferase growth in erythrocytes; series mostly up to 28.7 µM
In short: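 Luminescence readout; reporter = integrated firefly luciferase in P. falciparum. RBC culture at 2% hematocrit, 0.1% parasitemia final, 37 C/5% CO2; decreased signal taken as growth inhibition.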
For `Cc1cc2cc(CNC(=O)c3ccc(S(=O)(=O)N4CCOCC4)cc3)ccc2[nH]1`, the Potency was 13.1 µM (active).
For `O=C(CN1CCCCCC1)Nc1ccc(S(=O)(=O)N2CCCCC2)cc1`, the Potency was “inactive”.
With `Cc1ccc(S(=O)(=O)N2CCOCC2)cc1C(=O)NCc1ccc(F)cc1` the Potency was “inactive”.
With `COc1ccc(CC(=O)Nc2ccc3c(c2)CCC3)cc1S(=O)(=O)N1CCOCC1` the Potency was “inactive”.
For `Cc1ccc(CC(=O)Nc2ccc(S(=O)(=O)N3CCOCC3)cc2)cc1C`, the Potency was 9.28 µM (active).
In the case of `O=C(CN1CCN(c2cccc(Cl)c2)CC1)Nc1ccc(S(=O)(=O)N2CCOCC2)cc1`, the Potency is reported as 10.4 µM (active).
In the case of `O=C(Nc1ccc2cn[nH]c2c1)c1ccc(S(=O)(=O)N2CCOCC2)cc1`, the Potency is reported as “inactive”.
In the case of `O=C(CN1C(=O)CCC1=O)Nc1ccc(S(=O)(=O)N2CCOCC2)cc1`, the Potency is reported as “inactive”.
In the case of `O=C(CN1CCN(S(=O)(=O)/C=C/c2ccccc2)CC1)Nc1ccc(N2CCOCC2)cc1`, the Potency is reported as “inactive”.
For `CCOC(=O)c1sc(=NC(=O)c2ccc(Br)cc2)n(C)c1C`, the Potency was “inactive”.
For `Cn1c(=O)c2ccccc2n(CC(=O)Nc2ccc3c(c2)OCCO3)c1=O`, the Potency was “inactive”.
For `COc1cc(C(=O)N/C(=C\c2cn(C)c3ccccc23)C(=O)N2CCOCC2)cc(OC)c1OC`, the Potency was “inactive”.
In the case of `CN(C)S(=O)(=O)c1cccc(C(=O)OCC(=O)N2CCCC2=O)c1`, the Potency is reported as “inactive”.
For `CC1CC1C(=O)OCC(=O)Nc1cccc(F)c1` (configuration not stated), the Potency was “inactive”.
With `COc1ccc(NC(=O)NN2CCN(C)CC2)c(OC)c1` the Potency was “inactive”.
For `CCOc1ccc(/C=N\NC(=O)c2c(C)nc3cc(C)ccn23)cc1`, the Potency was “inactive”.
In the case of `Cn1c(=O)n(C)c2cc(S(=O)(=O)Nc3ccc(F)cc3)ccc21`, the Potency is reported as “inactive”.
In the case of `Clc1ccc(CSc2nnc(/C=C/c3ccccc3)o2)c(Cl)c1`, the Potency is reported as “inactive”.
For `Nc1cc(N)nc(SCc2ccc(Cl)cc2)n1`, the Potency was “inactive”.
In the case of `CSCc1cc(N2CCOCC2)nc(SCc2ccc(Cl)cc2Cl)n1`, the Potency is reported as 13.1 µM (active).
In the case of `CC(C)(CNC(=O)Cc1ccc(Cl)cc1Cl)N1CCOCC1`, the Potency is reported as “inactive”.
In the case of `CSCCC(NC(=O)c1ccc(Cl)cc1Cl)C(=O)NNC(=O)c1csc(N2CCOCC2)n1` (configuration not stated), the Potency is reported as “inactive”.
For `CSCc1cc(N(C)C)nc(SCc2ccc(Cl)cc2Cl)n1`, the Potency was 13.1 µM (active).
For `CCc1ccc(C(=O)COC(=O)c2ccco2)cc1`, the Potency was “inactive”.
In the case of `O=C(NCc1ccco1)/C(=C/c1ccco1)NC(=O)c1ccccc1`, the Potency is reported as “inactive”.
In the case of `CC1CCCN(S(=O)(=O)c2ccc(-c3ccc(=O)[nH]n3)o2)C1` (configuration not stated), the Potency is reported as “inactive”.
In the case of `COC(=O)C1(C)CC1(c1ccccc1)c1ccccc1` (configuration not stated), the activity change, negative = inhibition is reported as -9.84% [at 0.00184 µM].
In the case of `Cc1ccccc1-n1cc(CNC(=O)C2CCC(=O)N(C3CC3)C2)cn1` (configuration not stated), the Potency is reported as “inactive”.
In the case of `CCN1CCN(C(=O)N(Cc2ccc(Cl)cc2)S(=O)(=O)c2ccc(C)cc2)CC1`, the Potency is reported as “inactive”.
In the case of `Cc1nn(C)cc1S(=O)(=O)N1CCN(c2ccc(F)cc2)CC1`, the Potency is reported as “inactive”.
In the case of `Cc1ccc(CNC(=O)C(=O)c2cn(CC(=O)N3CCCC3)c3ccccc23)cc1`, the Potency is reported as “inactive”.
In the case of `O=C(Cc1ccccc1)NNC(=O)C1CCN(c2ncccn2)CC1`, the Potency is reported as “inactive”.
For `Oc1ccc(CN2CCN(c3ncccn3)CC2)cc1`, the Potency was “inactive”.
In the case of `CC1CCCN(CC(O)COCc2ccccc2)C1` (configuration not stated), the Potency is reported as “inactive”.
In the case of `Oc1c(CN2CCN(c3ccc(F)cc3)CC2)cc(Cl)c2cccnc12`, the Potency is reported as 1.85 µM (active).
For `Oc1c(CN2CCCC2)cc(COCc2ccccc2)c2cccnc12`, the Potency was 0.657 µM (active).
With `Cc1cccnc1NC(=O)c1cccc(S(=O)(=O)N2CCN(c3ccc(F)cc3)CC2)c1` the Potency was “inactive”.
In the case of `O=C(NCc1ccco1)/C(=C\c1cccc([N+](=O)[O-])c1)NC(=O)c1ccco1`, the Potency is reported as “inactive”.
With `COc1ccc(/C=N/OCc2ccccc2C#N)c(OC)c1` the Potency was “inactive”.
In the case of `O=C(CCc1ccccc1)Nc1ccnn1C1CCN(Cc2ccc(OCCO)cc2)CC1`, the Potency is reported as “inactive”.
With `O=C(Nc1ccccc1N1CCOCC1)c1ccc(OCc2cscn2)cc1` the Potency was “inactive”.
With `COc1ccc(-c2cc3ncccc3cn2)cc1` the Potency was “inactive”.
With `COC(=O)c1ccc(OCC(O)CN(CCO)CC(O)Cn2ccc3ccccc32)cc1` (configuration not stated) the Potency was “inactive”.
For `O=C(/C=C/c1ccc(Cl)c([N+](=O)[O-])c1)c1cccnc1`, the Potency was “inactive”.
With `CC(CN1CCCCC1)c1ccccc1` (configuration not stated) the Potency was “inactive”.
With `Cc1ccnc(NS(=O)(=O)c2ccc(NC(=O)c3oc4ccc(F)cc4c3C)cc2)n1` the Potency was “inactive”.
In the case of `Cc1cccc(NS(=O)(=O)c2cc(Cl)ccc2Cl)n1`, the Potency is reported as “inactive”.
In the case of `COc1ccc(OC)c(NC(=O)c2ccc3c(c2)C(=O)N(c2ccc(OC(C)=O)cc2)C3=O)c1`, the activity change, negative = inhibition is reported as 0.907% [at 0.00184 µM].
For `Nc1c(C(=O)Nc2ccc3c(c2)OCCO3)nnn1Cc1ccccc1`, the Potency was “inactive”.
For `O=C(c1cc(-c2cccs2)on1)N1CCCCC1`, the Potency was “inactive”.
With `NC(=O)c1ccc(CN2CCC(Cc3ccccc3)CC2)cc1` the Potency was “inactive”.
With `CCC(c1nnnn1Cc1ccccc1)N(Cc1cc2cc(OC)ccc2[nH]c1=O)CC1CCCO1` (configuration not stated) the Potency was 5.86 µM (active).
With `O=C1CCC(C(=O)N2CCCCO2)CN1Cc1cccc(C(F)(F)F)c1` (configuration not stated) the Potency was “inactive”.
With `Cc1cc(C)c2nc(N3CCC(C(=O)NCCN4CCOCC4)CC3)sc2c1` the Potency was “inactive”.
With `Cc1cccc(NC(=O)Cn2cc(C(=O)c3ccco3)c3ccccc32)c1` the Potency was “inactive”.
For `COc1cccc(C(=O)Nc2ccc(N3CCN(C(=O)c4ccco4)CC3)cc2)c1`, the Potency was “inactive”.
For `Cc1cccc(NC(=O)C2CCCN(C(=O)NCc3ccccc3)C2)c1C` (configuration not stated), the Potency was “inactive”.
With `CC(=O)C1=C(C)NC(=O)NC1c1ccc2c(c1)OCO2` (configuration not stated) the Potency was “inactive”.
With `O=C1CCCC2=C1C(c1cccs1)CC(=O)N2c1ccc(F)cc1` (configuration not stated) the Potency was “inactive”.
For `N/C(=N/O)c1cccn1Cc1ccccc1[N+](=O)[O-]`, the Potency was “inactive”.
In the case of `CCN(CC(=O)Nc1ccccc1C(F)(F)F)C(=O)C1CCN(C(=O)Nc2ccccc2)CC1`, the Potency is reported as 11.7 µM (active).
With `COC(=O)c1ccc(NC(=O)c2cc(Cl)ccc2OC)cc1` the activity change, negative = inhibition was -5.41% [at 5.75 µM].
With `CCCc1nnc(NC(=O)CCC(=O)NC2CC2)s1` the Potency was “inactive”.
With `C=CCn1c(SCC(=O)NCC2CCCO2)nc2sc(C)c(C)c2c1=O` (configuration not stated) the Potency was “inactive”.
With `Cc1cc(NC(=O)c2cc(-c3cccs3)on2)nn1Cc1ccc(Cl)cc1` the Potency was 10.4 µM (active).
In the case of `CC(=O)N1CCN(CC(c2ccccc2)c2ccccc2)CC1`, the Potency is reported as “inactive”.
With `CN(C)[C@@H]1C(=O)C(C(N)=O)=C(O)[C@@]2(O)C(=O)C3=C(O)c4c(O)ccc(Cl)c4[C@@H](O)[C@H]3C[C@@H]12` the Potency was 2.08 µM (active).
In the case of `O=C(COC(=O)Cc1ccccc1F)NCCc1ccccc1`, the Potency is reported as “inactive”.
For `[2H]C(CCOS(N)(=O)=O)c1ccccc1` (configuration not stated), the Potency was “inactive”.
With `Cc1cccc(NS(=O)(=O)c2ccc(C(=O)NCC(C)(C)N3CCOCC3)cc2)c1C` the Potency was “inactive”.
With `O=C(N/N=C/c1cccnc1)c1cc2ccccc2cc1O` the Potency was 2.94 µM (active).
In the case of `Cc1cccc(NC(=O)NC2(C)CCS(=O)(=O)C2)c1` (configuration not stated), the Potency is reported as “inactive”.
In the case of `S=C(NCc1ccc(Cl)cc1)NC1CCCCC1`, the Potency is reported as “inactive”.
In the case of `COc1ccc(-n2nc(C(=O)NCC(=O)N3CCC(C(N)=O)CC3)c3ccccc3c2=O)cc1OC`, the Potency is reported as “inactive”.
For `CCCc1nc(SCC(=O)N2CCCC2)c2c(=O)n(C)c(=O)n(C)c2n1`, the Potency was “inactive”.
With `COc1ccccc1N1CCN(/N=C/c2ccc(O)cc2O)CC1` the Potency was “inactive”.
In the case of `CCOc1ccc(/C=N/NC(N)=S)cc1`, the Potency is reported as “inactive”.
For `COc1ccc(NS(=O)(=O)c2cc(NC(=O)C3CCCCC3)ccc2N2CCOCC2)cc1`, the Potency was 10.4 µM (active).
In the case of `Cc1ccc(C(=O)N/C(=C\c2cn(S(=O)(=O)N(C)C)c3ccccc23)C(=O)N2CCCC2)cc1`, the Potency is reported as 10.4 µM (active).
In the case of `CCOc1cc(C2/C(=C(/O)c3ccc(S(=O)(=O)N4CCCCC4)cc3)C(=O)C(=O)N2CCOC)ccc1O` (configuration not stated), the Potency is reported as “inactive”.
With `CCN(CC)CCCN=Cc1c(O)n(-c2ccc(C)cc2)c(=O)c2ccccc12` the Potency was “inactive”.
With `Cc1ccc2c(c1)N(C(=O)CCC(=O)NCc1cccnc1)CCO2` the Potency was “inactive”.
For `O=C(NCCS(=O)(=O)c1ccc(Br)cc1)c1ccccc1Cl`, the Potency was “inactive”.
For `Cc1cc(S(=O)(=O)NCC(C)C)ccc1OCC(=O)NC1CC1`, the Potency was “inactive”.
In the case of `COc1cccc(CN(C)CC2CCCN(CCc3ccc(Cl)cc3)C2)c1OC` (configuration not stated), the Potency is reported as 5.86 µM (active).
For `COc1ccc(/C=C/C(=O)NC(=S)N2CCCC(C(N)=O)C2)cc1` (configuration not stated), the Potency was “inactive”.
For `Brc1ccccc1CN1CCC(Cc2ccccc2)CC1`, the Potency was “inactive”.
In the case of `CC(=O)c1cc(-c2ccccc2)n(CC(=O)NC2CCCCC2)c1C`, the Potency is reported as “inactive”.
For `CC(C)C(=O)Nc1cccc(NC(=S)NC(=O)C(c2ccccc2)c2ccccc2)c1`, the Potency was 11.7 µM (active).
For `CSCCC(NC(=O)c1ccco1)C(=O)Nc1cc(C)ccn1` (configuration not stated), the Potency was “inactive”.
With `O=C(COC(=O)c1ccc(F)cc1)NCCCc1ccccc1` the Potency was “inactive”.
For `CCOC(=O)N1CCN(C(=O)C(=O)Nc2sc3c(c2C#N)CC(C)(C)OC3)CC1`, the Potency was “inactive”.
For `CN1CCN(c2ccc(NC(=O)c3ccc4c(c3)[nH]c(=O)n4Cc3ccc(F)cc3)cc2)CC1`, the Potency was 11.7 µM (active).
For `Cc1ccnc(NC(=O)CCNS(=O)(=O)c2ccc(C)c(C)c2)c1`, the Potency was “inactive”.
With `O=C(O)c1c(NC(=O)N2CCCC2)sc2c1CCCC2` the activity change, negative = inhibition was 0.211% [at 0.00184 µM].
For `Cc1sc2ncnc(N3CCC(C(=O)NNC(=O)c4ccc(F)cc4)CC3)c2c1C`, the Potency was 11.7 µM (active).
In the case of `O=C(CN1C(=O)NC2(CCOc3ccccc32)C1=O)NCc1ccc(F)cc1` (configuration not stated), the Potency is reported as “inactive”.
With `COc1cc(C)cc(CN2CCC(Cc3ccccc3)CC2)c1O` the Potency was 0.928 µM (active).
In the case of `CC(=O)c1ccc(NC(=O)c2cc(-c3cccs3)on2)cc1`, the Potency is reported as “inactive”.
For `COc1ccc(C(O)(C2CCCCC2)C(CN2CCCC2)c2ccccc2)cc1` (configuration not stated), the Potency was 11.7 µM (active).
In the case of `CCC(C(=O)OCCN(CC)CC)c1ccccc1` (configuration not stated), the Potency is reported as “inactive”.
With `O=c1cc(CO)oc(CN2CCC(Cc3ccccc3)CC2)c1O` the Potency was “inactive”.
